Results with a measured potency or affinity are listed apart. Inconclusive results are not listed. Active and inactive are the calls of the source.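 How the source made its calls: active means a valid curve of falling signal whose half-effect concentration is at most ten times the top tested dose; inconclusive means flat curve at 30 to 70% inhibition, or poor fit; inactive means signal rise, flat within 30%, or potency beyond limit.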

For the test, the target named is Scavenger receptor class B member 1 (Mus musculus) (UniProt Q61009). Nature of the test: mouse SR-BI DiI-HDL uptake blockers – ldlA[mSR-BI] cells, fluorescence, cherry pick, dose response (AID 493194).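 Further: CHO cells lacking LDL receptor and overexpressing mouse SR-BI; cellular uptake of fluorescently labeled HDL measured as cell fluorescence.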 The settings on record: CHO ldlA[mSR-BI] DiI-HDL uptake fluorescence, 3 h; series mostly up to 35 µM.
Chain of Scavenger receptor class B member 1 (Mus musculus) (Q61009 whole entry, looked up): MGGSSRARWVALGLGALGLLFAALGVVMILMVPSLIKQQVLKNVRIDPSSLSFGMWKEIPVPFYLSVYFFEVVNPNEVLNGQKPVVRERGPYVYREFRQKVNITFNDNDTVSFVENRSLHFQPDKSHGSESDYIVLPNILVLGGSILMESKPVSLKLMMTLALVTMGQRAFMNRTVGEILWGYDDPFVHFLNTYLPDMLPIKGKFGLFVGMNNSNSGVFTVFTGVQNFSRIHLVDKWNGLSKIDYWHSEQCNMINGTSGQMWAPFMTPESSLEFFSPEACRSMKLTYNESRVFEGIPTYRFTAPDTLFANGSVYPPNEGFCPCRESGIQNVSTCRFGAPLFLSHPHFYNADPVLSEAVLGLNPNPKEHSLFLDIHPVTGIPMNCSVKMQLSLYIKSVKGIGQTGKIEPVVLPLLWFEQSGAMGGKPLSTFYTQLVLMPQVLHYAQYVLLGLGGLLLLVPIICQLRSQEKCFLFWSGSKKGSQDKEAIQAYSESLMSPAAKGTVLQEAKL
Consider `CCC(C)C1/C=C\CC(NC(=O)OCC2c3ccccc3-c3ccccc32)CC(=O)N1Cc1ccccc1` (configuration not stated), for which the compound was called inactive. As for `O=C(Nc1ccc(-c2nc3ccccc3o2)c(O)c1)c1cc(-n2cnnc2)ccc1Cl`, the call was inactive. Turning to `CCCOC1CCCN(C(=O)c2cc(COc3cncc(Cl)c3)on2)C1` (configuration not stated), the call was inactive. Regarding `O=C(Nc1ccccc1)C1=C(O)CC(c2ccoc2)CC1=Nc1ccccc1` (configuration not stated), the call was inactive. As to `COC(=O)/C=C/c1ccc2c(c1)S(=O)(=O)N(c1cccc(OC)c1)[C@H]2CC(=O)OC`, the call was inactive.

Regarding `COc1ccc(OC)c(CCNC(=O)c2ccc(NC3=NC4CS(=O)(=O)CC4S3)cc2)c1` (configuration not stated), the call was inactive. To `CCOc1ccccc1COC(=O)c1cccc(-n2cnnn2)c1` belongs “inactive”; to `COc1cc(OC)cc(C(=O)N[C@H](C(=O)OCC(=O)c2ccc3c(c2)NC(=O)CO3)C(C)C)c1`, “inactive”. With `COc1ccc(-c2nnn(CC(=O)N(CC(=O)NC3CCCC3)c3cccc(C)c3)n2)cc1OC`, the outcome was inactive. For `O=C(C[C@H]1C/C=C\CCC(=O)OC[C@H]2CCCN2C1=O)NCCO`, the result was inactive. `CCN(CC)C(=O)c1cccc(NC(=O)c2cc(C3CC3)nc3c2cnn3C(C)C)c1`: the compound was called inactive.

Take `CC1Cc2ccccc2N1C(=O)Cn1nnc(-c2ccccc2NC(=O)C2CCC2)n1` (configuration not stated): the result was inactive. Take `O=C(CN1CCN(c2ncc(C(F)(F)F)cc2Cl)CC1)NCCNc1ncc(C(F)(F)F)cc1Cl`: the result was inactive.

Take `COC(=O)c1[nH]c2c(c1C)C(=O)CC(c1cccs1)C2` (configuration not stated): the call was inactive. Consider `Clc1ccc(Cn2nnc(-c3ccc(N4CCOCC4)cc3)n2)cc1`, for which the call was inactive. Take `CNc1nc(-c2ccc3c(c2)CCN3C(=O)c2ccccc2F)c(C)s1`: the result was inactive.

Turning to `COc1cccc(-c2nnc(SC(C(=O)c3c[nH]c4ccccc34)c3ccccc3)n2C)c1` (configuration not stated), the compound was classed as inactive. With `COc1ccc([C@H]2/C=C\CN(S(=O)(=O)c3ccc4ccccc4c3)[C@@H](C)C(=O)N2Cc2ccc(F)cc2)cc1`, the compound was called inactive. In the case of `Cc1ccc(S(=O)(=O)N2CCC(C(=O)NNC(=O)c3cccnc3)CC2)cc1`, the call was inactive. For `COc1ccc(N2CCN(C(=O)Cc3csc(NC(=O)Nc4ccccc4OC)n3)CC2)cc1`, the compound was called inactive.

With `Cc1cc(N(C)C(=O)c2ccc3c(c2)S(=O)(=O)c2cc(Cl)ccc2C3=O)c(C(F)(F)F)o1`, the compound was called inactive. As for `COc1cc(OC)cc(C(=O)N[C@H](C(=O)Nc2nc(-c3cc(OC)ccc3OC)cs2)C(C)C)c1`, the entry is “inactive”.

Source of the values: PubChem BioAssay AID493194 (Broad Institute, 2011).
